Assay results reported in the supplement of paper PMC8728848.
Shown is part of a subset that was picked to be rich in the strongest signals.

Columns and labels:
Test in all cases: glycan array binding signal (z-score within array); higher = stronger binding
Details in all cases: glycan notation: IUPAC condensed, linker removed
[1] = target: Fuc(a1-2)Gal(b1-4)GlcNAc(b1-3)[Fuc(a1-2)Gal(b1-4)GlcNAc(b1-6)]GalNAc
Outline: (§1)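 Negative Z-scores can be read as non-binding. The Z-score is calculated within each array and then averaged across arrays of one protein sequence at different concentrations or buffers and across linkers. Arrays, 3228 in all, were curated from the Consortium for Functional Glycomics database and kept only where the protein sequence was available.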

[2] = target: Fuc(a1-2)Gal6S(b1-3)GlcNAc
Outline: as §1

[3] = target: Fuc(a1-2)[GalNAc(a1-3)]Gal(b1-3)GlcNAc(b1-2)Man(a1-3)[Fuc(a1-2)[GalNAc(a1-3)]Gal(b1-3)GlcNAc(b1-2)Man(a1-6)]Man(b1-4)GlcNAc(b1-4)[Fuc(a1-6)]GlcNAc
Outline: as §1

[4] = target: Fuc(a1-2)[GalNAc(a1-3)]Gal(b1-4)GlcNAc
Outline: as §1

Fuc(a1-3)GlcNAc = target: Fuc(a1-3)GlcNAc
Outline: as §1

[5] = target: Fuc(a1-3)[Gal(b1-4)]GlcNAc(b1-3)Gal(b1-4)[Fuc(a1-3)]GlcNAc
Outline: as §1

[6] = target: Fuc(a1-3)[Gal(b1-4)]GlcNAc6S
Outline: as §1

[7] = target: Gal(a1-3)[Gal(a1-4)]Gal(b1-4)GlcNAc
Outline: as §1

Gal(b1-3)Gal = target: Gal(b1-3)Gal
Outline: as §1

Gal(b1-3)GlcNAc = target: Gal(b1-3)GlcNAc
Outline: as §1

[8] = target: Gal(b1-3)GlcNAc(b1-2)Man(a1-3)[Gal(b1-3)GlcNAc(b1-2)Man(a1-6)]Man(b1-4)GlcNAc(b1-4)[Fuc(a1-6)]GlcNAc
Outline: as §1

[9] = target: Gal(b1-3)GlcNAc(b1-3)Gal(b1-4)Glc
Outline: as §1

[10] = target: Gal(b1-3)GlcNAc(b1-6)GalNAc
Outline: as §1

[11] = target: Gal(b1-3)GlcNAc(b1-6)[Gal(b1-3)]GalNAc
Outline: as §1

[12] = target: Gal(b1-3)[GlcNAc(b1-6)]GalNAc
Outline: as §1

[13] = target: Gal(b1-4)GlcNAc(b1-2)Man(a1-3)[Gal(b1-4)GlcNAc(b1-2)Man(a1-6)][GlcNAc(b1-4)]Man(b1-4)GlcNAc(b1-4)[Fuc(a1-6)]GlcNAc
Outline: as §1

[14] = target: Gal(b1-4)GlcNAc(b1-2)[Gal(b1-4)GlcNAc(b1-4)]Man(a1-3)[Gal(b1-4)GlcNAc(b1-2)Man(a1-6)]Man(b1-4)GlcNAc(b1-4)GlcNAc
Outline: as §1

[15] = target: Gal(b1-4)GlcNAc(b1-3)Gal(b1-4)GlcNAc(b1-2)Man(a1-3)[Gal(b1-4)GlcNAc(b1-3)Gal(b1-4)GlcNAc(b1-2)Man(a1-6)]Man(b1-4)GlcNAc(b1-4)GlcNAc
Outline: as §1

[16] = target: Gal(b1-4)GlcNAc(b1-3)Gal(b1-4)GlcNAc(b1-3)Gal(b1-4)GlcNAc(b1-2)Man(a1-3)[Gal(b1-4)GlcNAc(b1-3)Gal(b1-4)GlcNAc(b1-3)Gal(b1-4)GlcNAc(b1-2)Man(a1-6)]Man(b1-4)GlcNAc(b1-4)GlcNAc
Outline: as §1

[17] = target: Gal(b1-4)GlcNAc(b1-3)Gal(b1-4)GlcNAc(b1-3)Gal(b1-4)GlcNAc(b1-2)[Gal(b1-4)GlcNAc(b1-3)Gal(b1-4)GlcNAc(b1-3)Gal(b1-4)GlcNAc(b1-6)]Man(a1-6)[Gal(b1-4)GlcNAc(b1-3)Gal(b1-4)GlcNAc(b1-3)Gal(b1-4)GlcNAc(b1-2)Man(a1-3)]Man(b1-4)GlcNAc(b1-4)[Fuc(a1-6)]GlcNAc
Outline: as §1

[18] = target: Gal(b1-4)GlcNAc(b1-3)Gal(b1-4)GlcNAc(b1-3)Gal(b1-4)GlcNAc(b1-3)Gal(b1-4)GlcNAc(b1-2)Man(a1-3)[Gal(b1-4)GlcNAc(b1-3)Gal(b1-4)GlcNAc(b1-3)Gal(b1-4)GlcNAc(b1-3)Gal(b1-4)GlcNAc(b1-2)Man(a1-6)]Man(b1-4)GlcNAc(b1-4)[Fuc(a1-6)]GlcNAc
Outline: as §1

[19] = target: Gal(b1-4)GlcNAc(b1-3)Gal(b1-4)GlcNAc(b1-3)[Gal(b1-4)GlcNAc(b1-3)Gal(b1-4)GlcNAc(b1-6)]GalNAc
Outline: as §1

[20] = target: Gal(b1-4)GlcNAc(b1-3)Gal(b1-4)GlcNAc(b1-6)[Gal(b1-3)]GalNAc
Outline: as §1

[21] = target: Gal(b1-4)GlcNAc(b1-3)[GlcNAc(b1-6)]Gal(b1-4)GlcNAc
Outline: as §1

[22] = target: Gal3S(b1-4)[Fuc(a1-3)]GlcNAc6S
Outline: as §1

B1: MPA (Maclura pomifera), P18674 (protein)
chain: GVTFDDGAYTGIREINFEYNSETAIGGLRVTYDLNGMPFVAEDHKSFITGFKPVKISLEFPSEYIVEVSGYVGKVEGYTVIRSLTFKTNKQTYGPYGVTNGTPFSLPIENGLIVGFKGSIGYWLDYFSIYLSL
[1]
  glycan array binding signal (z-score): -0.236
[2]
  glycan array binding signal (z-score): -0.247
[3]
  glycan array binding signal (z-score): -0.363
[4]
  glycan array binding signal (z-score): -0.227
Fuc(a1-3)GlcNAc
  glycan array binding signal (z-score): -0.164
[5]
  glycan array binding signal (z-score): -0.148
[6]
  glycan array binding signal (z-score): 0.042
[7]
  glycan array binding signal (z-score): -0.119
Gal(b1-3)Gal
  glycan array binding signal (z-score): -0.079
Gal(b1-3)GlcNAc
  glycan array binding signal (z-score): -0.201
[8]
  glycan array binding signal (z-score): -0.074
[9]
  glycan array binding signal (z-score): -0.157
[10]
  glycan array binding signal (z-score): -0.363
[11]
  glycan array binding signal (z-score): -0.291
[12]
  glycan array binding signal (z-score): -0.112
[13]
  glycan array binding signal (z-score): -0.26
[14]
  glycan array binding signal (z-score): -0.046
[15]
  glycan array binding signal (z-score): 3.21
[16]
  glycan array binding signal (z-score): 8.11
[17]
  glycan array binding signal (z-score): 2.44
[18]
  glycan array binding signal (z-score): 4.26
[19]
  glycan array binding signal (z-score): 4
[20]
  glycan array binding signal (z-score): 2.93
[21]
  glycan array binding signal (z-score): -0.172
[22]
  glycan array binding signal (z-score): -0.226
